Our source for the activation values is PubChem BioAssay AID2796 (The Scripps Research Institute Molecular Screening Center, 2010).

Out of some 320,000 compounds screened, about 8,000 (2.5%) were called active. No stated cut-off is given here; in the data, active means activation above about 47%; inactive means the rest. For the sample, actives were picked, then their nearest neighbours and some compounds at random.

Aryl hydrocarbon receptor (Homo sapiens), sequence (P35869 whole entry, looked up): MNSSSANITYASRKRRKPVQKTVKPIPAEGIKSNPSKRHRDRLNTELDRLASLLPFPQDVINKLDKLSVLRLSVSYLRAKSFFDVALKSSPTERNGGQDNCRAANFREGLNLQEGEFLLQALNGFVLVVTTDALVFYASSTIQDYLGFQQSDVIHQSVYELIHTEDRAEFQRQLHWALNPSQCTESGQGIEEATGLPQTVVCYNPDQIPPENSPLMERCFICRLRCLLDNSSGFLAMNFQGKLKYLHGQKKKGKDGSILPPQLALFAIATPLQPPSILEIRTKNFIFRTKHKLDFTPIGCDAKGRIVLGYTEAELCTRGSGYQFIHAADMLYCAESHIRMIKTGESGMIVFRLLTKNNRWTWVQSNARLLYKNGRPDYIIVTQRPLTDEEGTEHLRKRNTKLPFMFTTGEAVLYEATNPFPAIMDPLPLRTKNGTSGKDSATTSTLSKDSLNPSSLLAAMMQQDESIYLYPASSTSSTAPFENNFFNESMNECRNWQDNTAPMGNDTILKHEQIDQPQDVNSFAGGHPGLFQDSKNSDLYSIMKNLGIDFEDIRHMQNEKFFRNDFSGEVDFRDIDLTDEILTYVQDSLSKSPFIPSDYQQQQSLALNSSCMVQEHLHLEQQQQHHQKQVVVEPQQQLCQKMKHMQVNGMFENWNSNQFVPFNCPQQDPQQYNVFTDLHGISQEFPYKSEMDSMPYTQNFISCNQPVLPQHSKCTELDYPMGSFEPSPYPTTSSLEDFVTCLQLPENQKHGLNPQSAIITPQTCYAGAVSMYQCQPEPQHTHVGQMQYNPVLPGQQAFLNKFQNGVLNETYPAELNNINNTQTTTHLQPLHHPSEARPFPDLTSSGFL

The test addresses Aryl hydrocarbon receptor (Homo sapiens) (UniProt P35869). The test is described as follows: AHR activators, primary screen, cell-based, luminescence, luciferase reporter, human (AID 2796).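 Further: 0% = vehicle wells and 100% = reference agonist.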 The conditions noted are these: AHR-responsive luciferase reporter cells, at 5 µM, hits give high values. In general terms: A reporter such as luciferase makes a cellular process visible.
As to `CCN(c1ccccc1)S(=O)(=O)c1ccc(C(=O)Nc2nccs2)cc1`, the activation was 3.71% (inactive).

With `CCCOc1ccc(Cl)cc1Nc1nc(NCCO)nc(N2CCCC2)n1`, the activation is 12.8% (inactive).

Consider `Cc1nc(Cl)cc(N/N=C/c2ccccc2)n1`, for which the activation was 23.2% (inactive). Turning to `N#Cc1nc(COc2ccc(-c3ccccc3)cc2)oc1NCc1cccnc1`, the activation was -4.66% (inactive). Consider `Cc1cccc(C)c1NC(=O)CNC(=O)Cc1ccc(Br)cc1`, for which the activation was 5.24% (inactive).

For the compound `O=C(COc1ccc(Br)cc1F)NCC1(N2CCCCC2)CCCCC1`, the activation is -0.81% (inactive). In the case of `O=C(Nc1ccncc1)c1ccc(Cl)c([N+](=O)[O-])c1`, the activation was 0.64% (inactive). Take `CN(C)S(=O)(=O)Oc1ccccc1C(=O)Nc1ccccc1Cl`: the activation is 106% (active). The value for `COc1ccc2nc(NC(=O)[C@@H]3CCCN3C(=O)c3cccs3)sc2c1` was 23.1% (inactive); that for `Oc1c(Cl)cc(Cl)c(Cl)c1Cc1c(O)c(Cl)cc(Cl)c1Cl` was 0.28% (inactive); that for `Cc1ccc(Br)c(NS(=O)(=O)c2cccc(C(=O)N3CCNC(=O)C3)c2)c1` was 1.33% (inactive).

Take `CCOC(=O)/C=C/CN(C(=O)OC(C)(C)C)S(=O)(=O)N1CC=CC1`: the activation is -1.1% (inactive). In the case of `O=C(Cc1ccccc1)NNC(=O)C1CCN(c2ncccn2)CC1`, the activation was 0.76% (inactive). Consider `COc1cc2[nH]c(=S)n(Cc3ccc(C)o3)c(=O)c2cc1OC`, for which the activation is 73.8% (active). With `CCNC(=O)c1cnn(-c2ccccc2)c1-c1ccccc1`, the activation is 0.69% (inactive).

Regarding `CCCCn1c(N)c(N(Cc2ccccc2OC)C(=O)COc2cc(C)ccc2Cl)c(=O)[nH]c1=O`, the activation is 4.71% (inactive).

As for `CC(=O)Nc1ccc(C(=O)Nc2nc(-c3cc(C)n(Cc4ccccc4)c3C)cs2)cc1`, the activation was 2.48% (inactive). For the compound `O=C(c1c(F)cccc1Cl)N1CCN(S(=O)(=O)c2ccc3c(c2)OCCCO3)CC1`, the activation was -0.63% (inactive). Turning to `O=C(Nc1ccccc1F)c1ccc2c(c1)OCO2`, the activation is 7.6% (inactive). With `Oc1ccc(-c2[nH]ncc2-c2nc3ccccc3s2)c(O)c1`, the activation was 48.9% (active). With `O=[N+]([O-])c1cccc(/C([O-])=C(/C(=S)Nc2ccccc2F)[n+]2ccccc2)c1`, the activation was 49.5% (active). Turning to `O=C(/C=C/c1ccccc1)N/C(=C/c1ccccc1)C(=O)Nc1ccccc1O`, the activation was 74.4% (active). As to `CN(CCC1CCOCC1)C(=O)CC1C(=O)NCCN1Cc1cccc(F)c1` (centres undefined), the activation is -2.39% (inactive). Take `O=C(Nc1ccccc1Cl)c1ccccc1S(=O)(=O)c1ccccc1[N+](=O)[O-]`: the activation is 2.48% (inactive).

As to `c1ccc2c(C[n+]3csc4ccccc43)cccc2c1`, the activation is 12.7% (inactive). In the case of `COc1cccc2cc(C(N)=O)/c(=N\NC(=O)c3ccccc3)oc12`, the activation is 8.63% (inactive). Regarding `O=C(COC(=O)c1ccc([N+](=O)[O-])o1)NC12CC3CC(CC(C3)C1)C2`, the activation was 0.67% (inactive). `CCCCOc1ccc(CSC(=N)N)cc1[N+](=O)[O-]`: the activation was 15% (inactive).

On to `Cc1nn(C)c(C)c1Sc1ccccc1N`, for which the activation was 2.57% (inactive). With `CC(=O)NCC(=O)N(C)C(C(=O)Nc1ccc2c(c1)OCCO2)c1ccccc1` (centres undefined), the activation was 15% (inactive). As to `Cc1ccc(-n2ncc3c(Nc4cccc(C(=O)O)c4)ncnc32)cc1`, the activation was -0.95% (inactive). With `O=C1C(=O)N(c2ccccc2)c2ccccc21`, the activation was 0.42% (inactive). The value for `Cc1ccc(NC(=O)NCC(c2cccnc2)N2CCOCC2)cc1` (centres undefined) was 3.2% (inactive).

Consider `S=c1[nH]nc(-c2cc(-c3ccccc3)n[nH]2)n1/N=C/c1c2ccccc2cc2ccccc12`, for which the activation is 63.2% (active).

Consider `Cn1cncc1C#Cc1c(-c2ccsc2)sc2ccccc12`, for which the activation was 52.7% (active). The value for `CN(CC(=O)Nc1ccc(F)cc1)CC(=O)N1CCCCC1` was 3.11% (inactive); that for `COCCN(Cc1ccccc1)C(=O)Cc1ccc(S(=O)(=O)N2CCOCC2)s1` was 0.03% (inactive). For the compound `COc1cccc(-n2c(SCC(=O)NC3CCCCC3)nc3n[nH]c(C)c3c2=N)c1`, the activation is 104% (active). As to `C=CCN(c1ccccc1C(=O)NCC(=O)OCC)S(=O)(=O)c1ccc(C)cc1`, the activation was -1.83% (inactive). As for `COc1ccc(CCNC(=O)CCc2cn(C)c3ccccc23)c(OC)c1`, the activation was 48.4% (active). The value for `CC(Oc1cccc(NC(=O)c2cccs2)c1)C(=O)c1ccccc1` (centres undefined) was 5.22% (inactive); that for `Cc1ccc(S(=O)(=O)CCC(=O)OCC(=O)NCCc2ccc(S(N)(=O)=O)cc2)cc1` was -0.33% (inactive); that for `C=CCn1c(=NC(=O)c2cccs2)sc2cc(NC(C)=O)ccc21` was 118% (active). For the compound `O=C(c1ccc(Cl)cc1)n1cnc2ccccc21`, the activation was -0.68% (inactive). In the case of `S=c1[nH]nc(COc2ccccc2)n1-c1ccccc1`, the activation was -2.15% (inactive). With `COCCN1CCn2c(nc3cc(NS(C)(=O)=O)ccc32)C1`, the activation was 4.78% (inactive). Consider `COc1ccc(C(=O)NCC(=O)N/N=C/c2ccc([N+](=O)[O-])s2)cc1OC`, for which the activation was -1.7% (inactive). The result for `COc1ccc(N2CCN(C(=O)Cn3cnc4sc(C)c(S(=O)(=O)N5CCOCC5)c4c3=O)CC2)cc1` reads -4.91% (inactive); that for `Cc1ccc(C(=O)NC(=S)NCc2cccnc2)cc1`, 70.4% (active).

For `COc1ccc(CCOC2OC(CO)C(OC(=O)/C=C/c3ccc(O)c(OC)c3)C(O[C@H]3O[C@@H](C)[C@H](O)[C@@H](O)[C@H]3O)C2O)cc1O` (some centres undefined), the activation was 1.88% (inactive). Turning to `CC(=O)Nc1ccc(NC(=O)CCN2C(=O)C3CC=CCC3C2=O)cc1` (centres undefined), the activation is -0.48% (inactive). In the case of `COc1cccc(N2C(=O)CN(Cc3ccccc3)C2=S)c1`, the activation is 1.66% (inactive).

In the case of `COc1ccc(C(=O)COC(=O)c2ccc3ccccc3n2)cc1`, the activation is 2.48% (inactive). Turning to `COc1cccc2sc(Nc3nc(C)c(C(C)=O)s3)nc12`, the activation was 67.4% (active). Take `O=C(CN1CCN(S(=O)(=O)c2cccc(Cl)c2)CC1)N1CCCCC1`: the activation is -1.59% (inactive). As for `O=C(CNC(=O)c1ccc(F)cc1)c1ccccc1`, the activation was 3.71% (inactive). As for `C/C(=N/NC(=S)Nc1ccccc1)c1ccc2c(c1)OCO2`, the activation was 111% (active). The result for `CC(C)OC(=O)CN1CCN(c2ccc(Cl)cc2)CC1` reads 1.24% (inactive).

On to `N#CC1=C(N)Oc2c(ccc3cccnc23)C1c1ccncc1` (centres undefined), for which the activation was -0.63% (inactive). In the case of `CC(=O)Nc1cccc(Nc2nc(-c3cccs3)nc3ccccc23)c1`, the activation is 51.4% (active).

For `COc1ccc(Cl)cc1C(=O)NNC(=S)NC(=O)/C=C/c1ccco1`, the activation is 4.8% (inactive). `CC(C)(C)n1nc(Cc2cccc3ccccc23)c(C#N)c1N`: the activation is 51.2% (active). In the case of `Cc1ccc(/C=C(\C#N)C(=O)Nc2cccc3ncccc23)o1`, the activation is 7% (inactive). The value for `Cc1noc(C)c1/C=N/Nc1ccc2ccccc2n1` was 83.3% (active); that for `COC(=O)c1c(C)oc2ccc(N(C(=O)Oc3ccccc3)S(=O)(=O)c3ccccc3)cc12` was -0.17% (inactive); that for `C/C=C(\C)C(=O)N1CC2(CC(c3cccc(NC(=O)CCCCC)c3)=NO2)C[C@@H]1C(N)=O` (some centres undefined) was 2.15% (inactive). In the case of `Brc1ccc2c(c1)[C@H]1OCC[C@H]1[C@@H](c1cccs1)N2`, the activation is 77.4% (active). As for `CC1CCCN(S(=O)(=O)c2ccc(N(C(=O)c3cnccn3)C(C(=O)NC3CCCCC3)c3cccs3)cc2)C1` (centres undefined), the activation was 2.59% (inactive). In the case of `Cc1cccc(C(=O)N2CCN(S(=O)(=O)N3CCCCC3)CC2)c1`, the activation is 0.85% (inactive). `CCCCN(C)CCC(=O)Nc1ccc(Cl)cc1`: the activation was 0.37% (inactive). The result for `COc1ccc(CC(=O)OC(C)C(=O)Nc2ccc(S(N)(=O)=O)cc2)cc1` (centres undefined) reads 0.17% (inactive); that for `COc1ccc([N+](=O)[O-])cc1-c1nc2ccccc2nc1-c1ccccc1`, 3.27% (inactive); that for `COc1ccc(C(=O)O)cc1S(=O)(=O)NC1CCN(Cc2ccccc2)CC1`, -0.69% (inactive). Take `COC(=O)C1=C(C)N(C(C)c2ccccc2)C(=O)/C1=C\c1ccco1` (centres undefined): the activation is 1.2% (inactive). As to `Cc1cccc(N(C)C(=O)c2cc3c(=O)[nH]c4ccc(C)cc4c3s2)c1`, the activation is 39% (inactive). As to `COc1ccc(-c2nc(-c3ccccc3)no2)c(OC)c1`, the activation is 70.8% (active). `C/C(CC1CC(C)(C)OC1=O)=N/Nc1nc(-c2ccccc2)cs1` (centres undefined): the activation was 124% (active). With `CC(=O)Nc1cccc(-c2nc3ccccc3s2)c1C`, the activation is -9.79% (inactive). Consider `COc1ccccc1NC(=O)Nc1nc(CC(=O)Nc2ccccc2F)cs1`, for which the activation is 25% (inactive).

On to `Cn1cccc1/C=N/NC(=O)CNc1cccc2ccccc12`, for which the activation is 5.35% (inactive).

Consider `N#CC1(NC(=O)COc2ccc3oc4ccccc4c3c2)CCCCC1`, for which the activation was 4.73% (inactive). Regarding `CC1(C)CC(=O)C=C(NCCN2CCNCC2)C1`, the activation was 3.32% (inactive). In the case of `CC(NC(=O)CN(C)S(=O)(=O)c1ccc(F)cc1)C1CC2CCC1C2` (centres undefined), the activation is -0.07% (inactive). For `COC(=O)c1c(-c2cccs2)csc1NC(=O)CSc1ncnc2sc(C)c(C)c12`, the activation was 6.7% (inactive). The result for `O=C(Nc1ccc(NC(=O)c2ccc3c(c2)OCO3)cc1)c1cccc(Cl)c1` reads -2.05% (inactive); that for `COCCN(C(=O)CCC(=O)Nc1nccs1)C(C(=O)NC(C)(C)C)c1ccc(Cl)cc1` (centres undefined), 0.14% (inactive); that for `O=C(N/N=C/c1c(Cl)[nH]c2ccccc12)c1sc2ccccc2c1Cl`, 74.3% (active).

Consider `COc1ccccc1CCNC(=O)CSc1nnc2ccc(-c3cccnc3)nn12`, for which the activation was 16.4% (inactive). Regarding `Cc1noc(C)c1CSCC(=O)Nc1nc2ccc(Oc3ccccc3)cc2s1`, the activation is 17.8% (inactive). As for `COc1ccc(S(=O)(=O)N2CCCCC2)cc1NC(=O)COc1ccccc1`, the activation is -0.98% (inactive). The value for `O=C(c1ccc(F)cc1)C1CCN(Cc2cn[nH]c2-c2ccccc2)CC1` was 3.88% (inactive). `Cc1cccc(NS(=O)(=O)c2ccc([N+](=O)[O-])cc2)n1`: the activation was 1.34% (inactive). Take `CC(C)CNC(=S)Nc1ccc(F)cc1`: the activation was -0.24% (inactive). As to `O=C(Nc1cccnc1)c1ccc2c(c1)OCO2`, the activation was 51.4% (active).
